Measured values published in PMC7862700, “An all-to-all approach to the identification of sequence-specific readers for epigenetic DNA modifications on cytosine”.

Assays:
Experiment in all cases: DAPPL (digital affinity profiling via proximity ligation, sequencing); 10 mM Tris-HCl pH 7.5, 50 mM NaCl, 1 mM DTT, 4% glycerol, room temperature, 30 min; GST-TFs on glutathione beads, 16-mer random dsDNA library, 0.1% formaldehyde crosslink after washing; high values mean tight binding
Details in all cases: protein: recombinant; tags: N-terminal GST; dsDNA, one strand shown
FLI1 = biological target: T1, FLI1 (Homo sapiens, UniProt Q01543 1-452)
T1 sequence: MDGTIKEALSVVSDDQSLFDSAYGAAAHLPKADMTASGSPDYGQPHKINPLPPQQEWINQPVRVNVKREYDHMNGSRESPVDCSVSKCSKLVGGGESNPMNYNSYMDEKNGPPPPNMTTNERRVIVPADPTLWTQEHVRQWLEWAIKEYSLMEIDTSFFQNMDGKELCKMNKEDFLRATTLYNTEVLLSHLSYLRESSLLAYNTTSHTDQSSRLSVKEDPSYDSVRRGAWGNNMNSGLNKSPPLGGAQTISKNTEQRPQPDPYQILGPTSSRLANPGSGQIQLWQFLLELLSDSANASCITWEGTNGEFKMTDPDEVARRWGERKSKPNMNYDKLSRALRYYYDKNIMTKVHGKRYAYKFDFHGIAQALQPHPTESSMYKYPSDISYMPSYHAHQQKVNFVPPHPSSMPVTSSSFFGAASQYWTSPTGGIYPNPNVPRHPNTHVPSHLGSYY
Method in brief: (§1)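 Pools were built from human transcription factors expressed in yeast as GST fusions, captured on glutathione beads and DNA-barcoded, along with a tag-only sample. Incubation with 200 nmole of a 16-mer random double-stranded DNA library lasted 30 min at room temperature in Tris/NaCl/DTT/glycerol buffer, and was followed by washing, 0.1% formaldehyde crosslinking, proximity ligation, PCR amplification and Illumina NextSeq500 sequencing. Binding signal is the quotient of each hexamer's read frequency for a factor and its frequency for the tag-only sample.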

GABPA = biological target: T2, GABPA (Homo sapiens, UniProt Q06546 1-454)
T2 sequence: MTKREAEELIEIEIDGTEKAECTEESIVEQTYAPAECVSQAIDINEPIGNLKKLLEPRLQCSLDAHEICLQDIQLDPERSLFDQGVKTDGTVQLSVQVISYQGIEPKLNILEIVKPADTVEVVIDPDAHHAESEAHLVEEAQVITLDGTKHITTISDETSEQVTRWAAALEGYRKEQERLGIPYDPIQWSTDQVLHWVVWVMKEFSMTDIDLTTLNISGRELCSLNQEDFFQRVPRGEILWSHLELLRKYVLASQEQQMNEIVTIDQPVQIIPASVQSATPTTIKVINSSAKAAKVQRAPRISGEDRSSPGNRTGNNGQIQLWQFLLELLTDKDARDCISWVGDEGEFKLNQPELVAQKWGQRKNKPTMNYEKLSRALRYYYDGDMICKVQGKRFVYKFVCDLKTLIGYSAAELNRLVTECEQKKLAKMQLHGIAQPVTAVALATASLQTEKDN
Method in brief: as §1

ELF1 = ELF1 (Homo sapiens, UniProt P32519 1-619)
Method in brief: as §1

EHF = biological target: T3, EHF (Homo sapiens, UniProt Q9NZC4 1-300)
T3 sequence: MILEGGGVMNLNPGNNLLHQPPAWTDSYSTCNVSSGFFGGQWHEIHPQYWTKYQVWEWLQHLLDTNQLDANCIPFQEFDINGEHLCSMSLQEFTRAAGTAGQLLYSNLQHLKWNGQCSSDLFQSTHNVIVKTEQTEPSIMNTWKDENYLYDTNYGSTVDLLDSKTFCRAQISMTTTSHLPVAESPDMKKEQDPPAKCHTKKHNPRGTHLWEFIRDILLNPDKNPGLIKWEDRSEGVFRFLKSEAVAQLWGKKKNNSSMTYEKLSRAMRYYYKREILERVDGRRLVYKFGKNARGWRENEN
Method in brief: as §1

SPIB = SPIB (Homo sapiens, UniProt Q01892 1-262)
Method in brief: as §1

ETV5 = ETV5 (Homo sapiens, UniProt P41161 1-510)
Method in brief: as §1

ELF4 = ELF4 (Homo sapiens, UniProt Q99607 1-663)
Method in brief: as §1

ETV2 = biological target: T4, ETV2 (Homo sapiens, UniProt O00321 1-342)
T4 sequence: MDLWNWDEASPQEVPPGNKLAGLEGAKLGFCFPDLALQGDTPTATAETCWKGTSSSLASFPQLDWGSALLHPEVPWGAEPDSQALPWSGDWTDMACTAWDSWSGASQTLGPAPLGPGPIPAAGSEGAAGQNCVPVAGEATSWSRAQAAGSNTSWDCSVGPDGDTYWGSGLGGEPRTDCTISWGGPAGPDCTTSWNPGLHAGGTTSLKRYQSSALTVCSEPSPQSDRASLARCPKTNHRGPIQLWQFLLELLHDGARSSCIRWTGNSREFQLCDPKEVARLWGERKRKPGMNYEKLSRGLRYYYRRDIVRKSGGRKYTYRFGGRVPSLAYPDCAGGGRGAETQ
Method in brief: as §1

ETV1 = ETV1 (Homo sapiens, UniProt P50549 1-477)
Method in brief: as §1

ETV3L = biological target: T5, ETV3L (Homo sapiens, UniProt Q6ZN32 1-361)
T5 sequence: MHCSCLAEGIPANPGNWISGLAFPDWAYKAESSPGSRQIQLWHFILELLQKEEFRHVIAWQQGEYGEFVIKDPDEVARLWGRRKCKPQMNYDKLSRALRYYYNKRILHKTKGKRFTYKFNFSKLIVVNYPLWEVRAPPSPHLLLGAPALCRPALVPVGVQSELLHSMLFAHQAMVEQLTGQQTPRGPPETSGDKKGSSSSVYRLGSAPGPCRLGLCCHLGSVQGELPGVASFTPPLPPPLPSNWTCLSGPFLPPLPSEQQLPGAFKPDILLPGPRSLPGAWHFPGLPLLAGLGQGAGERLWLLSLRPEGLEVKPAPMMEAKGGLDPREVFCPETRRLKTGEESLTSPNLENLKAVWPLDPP
Method in brief: as §1

ETV3 = biological target: T6, ETV3 (Homo sapiens, UniProt P41162-2 1-143)
T6 sequence: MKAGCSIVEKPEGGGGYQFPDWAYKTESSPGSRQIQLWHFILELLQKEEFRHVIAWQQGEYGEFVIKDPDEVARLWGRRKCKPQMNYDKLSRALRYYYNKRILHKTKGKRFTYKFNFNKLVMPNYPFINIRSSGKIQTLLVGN
Method in brief: as §1

ERG = biological target: T7, ERG (Homo sapiens, UniProt P11308 1-479)
T7 sequence: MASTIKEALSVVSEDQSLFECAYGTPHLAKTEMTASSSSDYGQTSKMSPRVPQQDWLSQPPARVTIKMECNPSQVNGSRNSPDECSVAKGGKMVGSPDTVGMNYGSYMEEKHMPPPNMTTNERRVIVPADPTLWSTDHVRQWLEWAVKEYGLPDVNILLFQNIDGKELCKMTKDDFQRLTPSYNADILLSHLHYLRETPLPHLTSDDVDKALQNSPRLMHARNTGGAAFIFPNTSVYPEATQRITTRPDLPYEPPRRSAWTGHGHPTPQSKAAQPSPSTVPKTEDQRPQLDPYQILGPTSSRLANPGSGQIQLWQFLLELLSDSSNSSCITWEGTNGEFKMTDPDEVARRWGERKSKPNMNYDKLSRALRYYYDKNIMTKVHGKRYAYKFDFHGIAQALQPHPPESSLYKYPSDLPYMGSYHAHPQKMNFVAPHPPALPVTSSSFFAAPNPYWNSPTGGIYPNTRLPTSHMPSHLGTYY
Method in brief: as §1

ELF3 = biological target: T8, ELF3 (Homo sapiens, UniProt P78545 1-371)
T8 sequence: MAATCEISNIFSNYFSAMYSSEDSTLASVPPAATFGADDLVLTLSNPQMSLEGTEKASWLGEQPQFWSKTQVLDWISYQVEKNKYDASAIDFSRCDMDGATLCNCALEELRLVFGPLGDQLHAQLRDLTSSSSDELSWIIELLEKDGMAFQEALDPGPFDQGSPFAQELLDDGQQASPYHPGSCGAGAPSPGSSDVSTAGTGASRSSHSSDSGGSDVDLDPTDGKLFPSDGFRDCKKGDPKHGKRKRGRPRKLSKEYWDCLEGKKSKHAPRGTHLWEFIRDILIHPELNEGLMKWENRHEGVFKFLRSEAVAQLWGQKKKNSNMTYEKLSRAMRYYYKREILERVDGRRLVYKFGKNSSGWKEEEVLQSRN
Method in brief: as §1

ERF = biological target: T9, ERF (Homo sapiens, UniProt P50548 1-548)
T9 sequence: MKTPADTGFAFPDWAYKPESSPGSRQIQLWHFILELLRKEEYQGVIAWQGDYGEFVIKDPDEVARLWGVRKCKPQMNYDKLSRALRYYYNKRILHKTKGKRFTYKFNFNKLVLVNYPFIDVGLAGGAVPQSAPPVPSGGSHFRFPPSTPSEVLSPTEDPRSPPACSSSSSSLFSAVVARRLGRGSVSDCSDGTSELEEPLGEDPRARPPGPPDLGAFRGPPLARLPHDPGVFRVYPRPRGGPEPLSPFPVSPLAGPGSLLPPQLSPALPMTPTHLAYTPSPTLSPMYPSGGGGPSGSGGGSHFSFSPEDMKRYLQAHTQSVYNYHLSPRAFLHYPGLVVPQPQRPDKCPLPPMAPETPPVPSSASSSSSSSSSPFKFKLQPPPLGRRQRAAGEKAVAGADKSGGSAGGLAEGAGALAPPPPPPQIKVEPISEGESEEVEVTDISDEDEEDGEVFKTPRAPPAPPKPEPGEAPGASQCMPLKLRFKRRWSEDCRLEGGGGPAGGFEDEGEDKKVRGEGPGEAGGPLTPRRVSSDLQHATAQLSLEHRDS
Method in brief: as §1

ETV6 = ETV6 (Homo sapiens, UniProt P41212 1-452)
Method in brief: as §1

Chain of ETV5 (P41161 whole entry): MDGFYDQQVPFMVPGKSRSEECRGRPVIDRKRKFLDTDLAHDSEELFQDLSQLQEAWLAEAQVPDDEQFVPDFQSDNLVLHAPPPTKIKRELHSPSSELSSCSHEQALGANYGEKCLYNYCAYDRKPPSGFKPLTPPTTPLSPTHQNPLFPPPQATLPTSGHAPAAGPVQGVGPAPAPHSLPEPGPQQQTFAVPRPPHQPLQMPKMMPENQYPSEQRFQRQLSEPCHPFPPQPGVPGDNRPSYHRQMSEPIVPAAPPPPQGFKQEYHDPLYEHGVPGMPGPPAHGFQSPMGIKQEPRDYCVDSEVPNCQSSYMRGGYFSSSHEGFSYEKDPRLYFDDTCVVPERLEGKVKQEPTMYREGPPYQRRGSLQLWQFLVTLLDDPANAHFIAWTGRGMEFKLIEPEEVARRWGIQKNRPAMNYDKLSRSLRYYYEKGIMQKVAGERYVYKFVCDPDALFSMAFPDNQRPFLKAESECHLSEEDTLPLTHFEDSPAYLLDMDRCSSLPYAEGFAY
Chain of ELF4 (Q99607 whole entry): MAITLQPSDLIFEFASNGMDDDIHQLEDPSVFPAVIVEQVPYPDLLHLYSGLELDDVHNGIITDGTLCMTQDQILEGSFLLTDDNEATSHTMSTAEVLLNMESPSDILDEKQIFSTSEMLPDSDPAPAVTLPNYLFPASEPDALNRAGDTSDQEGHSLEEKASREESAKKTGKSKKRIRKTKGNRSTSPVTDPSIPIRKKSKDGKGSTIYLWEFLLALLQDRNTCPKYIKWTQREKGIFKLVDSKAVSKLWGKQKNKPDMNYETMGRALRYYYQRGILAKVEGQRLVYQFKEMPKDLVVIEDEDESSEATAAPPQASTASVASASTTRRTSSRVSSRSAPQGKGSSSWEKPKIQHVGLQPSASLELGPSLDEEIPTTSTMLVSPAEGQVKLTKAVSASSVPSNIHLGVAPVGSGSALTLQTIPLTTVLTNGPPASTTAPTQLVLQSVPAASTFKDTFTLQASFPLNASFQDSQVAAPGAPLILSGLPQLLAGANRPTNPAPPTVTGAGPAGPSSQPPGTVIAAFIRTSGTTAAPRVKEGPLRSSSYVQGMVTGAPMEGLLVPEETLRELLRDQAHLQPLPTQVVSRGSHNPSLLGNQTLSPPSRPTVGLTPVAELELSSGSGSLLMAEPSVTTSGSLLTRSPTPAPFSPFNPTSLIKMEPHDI
Chain of ETV1 (P50549 whole entry): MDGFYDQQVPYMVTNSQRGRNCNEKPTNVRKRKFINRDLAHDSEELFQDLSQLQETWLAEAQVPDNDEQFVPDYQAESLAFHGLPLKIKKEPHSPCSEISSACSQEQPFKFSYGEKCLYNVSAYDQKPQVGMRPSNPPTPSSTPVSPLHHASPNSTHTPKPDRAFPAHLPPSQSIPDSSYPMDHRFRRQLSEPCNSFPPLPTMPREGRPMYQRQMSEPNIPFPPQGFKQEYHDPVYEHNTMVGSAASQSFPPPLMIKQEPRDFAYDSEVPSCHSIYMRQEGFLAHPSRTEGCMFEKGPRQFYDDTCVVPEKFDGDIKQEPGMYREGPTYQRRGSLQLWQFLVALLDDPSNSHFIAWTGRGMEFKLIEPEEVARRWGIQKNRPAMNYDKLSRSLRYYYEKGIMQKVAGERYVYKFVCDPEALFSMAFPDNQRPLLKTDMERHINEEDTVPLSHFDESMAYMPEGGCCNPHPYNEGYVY
Chain of SPIB (Q01892 whole entry): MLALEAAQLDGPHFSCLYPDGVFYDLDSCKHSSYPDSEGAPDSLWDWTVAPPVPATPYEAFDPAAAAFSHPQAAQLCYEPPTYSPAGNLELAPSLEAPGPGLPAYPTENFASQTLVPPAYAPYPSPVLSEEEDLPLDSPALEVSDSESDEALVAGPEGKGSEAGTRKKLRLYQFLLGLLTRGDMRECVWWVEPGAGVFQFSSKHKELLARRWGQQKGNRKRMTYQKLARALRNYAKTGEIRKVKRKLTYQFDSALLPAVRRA
Chain of ELF1 (P32519 whole entry): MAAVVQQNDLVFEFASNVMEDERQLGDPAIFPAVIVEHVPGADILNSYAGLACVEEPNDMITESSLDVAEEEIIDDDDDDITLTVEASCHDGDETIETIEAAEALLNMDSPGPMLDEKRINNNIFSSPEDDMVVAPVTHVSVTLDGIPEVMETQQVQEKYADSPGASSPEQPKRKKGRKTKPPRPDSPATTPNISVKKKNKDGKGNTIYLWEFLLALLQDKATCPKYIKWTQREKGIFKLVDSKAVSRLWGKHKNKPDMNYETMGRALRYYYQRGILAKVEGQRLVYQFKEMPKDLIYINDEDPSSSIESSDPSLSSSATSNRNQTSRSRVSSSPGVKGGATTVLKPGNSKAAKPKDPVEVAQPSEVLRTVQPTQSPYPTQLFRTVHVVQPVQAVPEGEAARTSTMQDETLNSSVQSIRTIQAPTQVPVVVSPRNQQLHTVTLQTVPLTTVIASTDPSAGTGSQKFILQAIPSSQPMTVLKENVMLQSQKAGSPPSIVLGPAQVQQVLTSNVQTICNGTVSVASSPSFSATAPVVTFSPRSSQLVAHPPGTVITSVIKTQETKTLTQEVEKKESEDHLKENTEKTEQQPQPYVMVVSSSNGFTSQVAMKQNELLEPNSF
Chain of ETV6 (P41212 whole entry): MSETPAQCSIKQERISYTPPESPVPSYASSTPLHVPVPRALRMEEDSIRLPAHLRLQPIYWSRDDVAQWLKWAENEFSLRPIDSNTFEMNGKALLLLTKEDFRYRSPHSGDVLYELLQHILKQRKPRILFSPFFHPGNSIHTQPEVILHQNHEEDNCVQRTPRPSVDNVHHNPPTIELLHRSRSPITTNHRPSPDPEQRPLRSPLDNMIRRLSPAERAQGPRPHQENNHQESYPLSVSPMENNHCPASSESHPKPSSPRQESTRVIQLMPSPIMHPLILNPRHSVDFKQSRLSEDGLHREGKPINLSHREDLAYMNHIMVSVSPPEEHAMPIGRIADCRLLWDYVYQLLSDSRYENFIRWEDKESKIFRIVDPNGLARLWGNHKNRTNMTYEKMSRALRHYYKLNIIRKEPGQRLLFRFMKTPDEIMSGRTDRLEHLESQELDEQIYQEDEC

Sequence	binding signal (FLI1)	binding signal (GABPA)	binding signal (ELF1)	binding signal (EHF)	binding signal (SPIB)	binding signal (ETV5)	binding signal (ELF4)	binding signal (ETV2)	binding signal (ETV1)	binding signal (ETV3L)	binding signal (ETV3)	binding signal (ERG)	binding signal (ELF3)	binding signal (ERF)	binding signal (ETV6)
GGACTC	1.08 fold enrichment (6-mer frequency, TF over GST control)	1.07 fold enrichment (6-mer frequency, TF over GST control)	1.09 fold enrichment (6-mer frequency, TF over GST control)	1.12 fold enrichment (6-mer frequency, TF over GST control)	1.05 fold enrichment (6-mer frequency, TF over GST control)	1.08 fold enrichment (6-mer frequency, TF over GST control)	1.13 fold enrichment (6-mer frequency, TF over GST control)	1.01 fold enrichment (6-mer frequency, TF over GST control)	1.07 fold enrichment (6-mer frequency, TF over GST control)	1.03 fold enrichment (6-mer frequency, TF over GST control)	1.08 fold enrichment (6-mer frequency, TF over GST control)				
CACGGA	1.03 fold enrichment (6-mer frequency, TF over GST control)		1.04 fold enrichment (6-mer frequency, TF over GST control)	1.1 fold enrichment (6-mer frequency, TF over GST control)	1.05 fold enrichment (6-mer frequency, TF over GST control)	1.05 fold enrichment (6-mer frequency, TF over GST control)	1.03 fold enrichment (6-mer frequency, TF over GST control)		1.06 fold enrichment (6-mer frequency, TF over GST control)	1.04 fold enrichment (6-mer frequency, TF over GST control)	1.22 fold enrichment (6-mer frequency, TF over GST control)	1.04 fold enrichment (6-mer frequency, TF over GST control)	1.09 fold enrichment (6-mer frequency, TF over GST control)	1.01 fold enrichment (6-mer frequency, TF over GST control)	1.09 fold enrichment (6-mer frequency, TF over GST control)
